Measurements from PubChem BioAssay (NCATS).
Several values for one entry are separate records, joined by “and”; a condition that tells them apart may be missing. Equal values may be shown once. Records with an inconclusive call do not appear. Entries that show only a call come without a potency. Activity calls are given as the source filed them. Unless noted, the call rests on the fitted dose curve; in most records, active means well fitted curve in the direction sought with a large enough effect; inconclusive means small, poorly fitted or top-dose-only effect, or another doubt; inactive means no such curve, though single readings can be large; an effect the other way counts as inactive or inconclusive.

Legend:
[1] = qHTS for Inhibitors of Ubiquitin-specific Protease USP2a Using CHOP2 as the Reporter: K633 Counterscreen (AID 652168); further: series mostly up to about 57 µM
In short: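 Cell-free interference counterscreen without USP2a: compounds pinned into enzyme-free buffer (20 mM Tris pH 8, 2 mM beta-mercaptoethanol, 0.05% Chaps), then DiUb K48-4IQF substrate added (100 nM stock); fluorescence read kinetically, Ex 525/Em 598.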

[2] = qHTS for Inhibitors of Ubiquitin-specific Protease USP2a Using CHOP2 as the Reporter: Cytotox Assay (AID 652170); further: nearly all actives have a fitted effect of over 70% in size; further: potency means the concentration at half of the fitted maximal effect
In short: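 HCT116 human colon cancer cells, 600 per well in DMEM with 10% FBS, exposed to compounds for 72 hr at 37 deg C. ATP measured by CellTiter-Glo luminescence, normalized to DMSO cells and no-cell background.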

[3] = molecular target: Calcium and integrin-binding protein 1 (Homo sapiens) (UniProt Q99828); experiment: Primary qHTS for Identification of Calcium Integrin Binding Protein 1 (CIB1) Competitor (AID 1508620);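 further: GST tagged CIB1 binding a fluorescein labelled alphaIIb integrin peptide tracer; top concentration of the series differs between compounds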
Sequence of Calcium and integrin-binding protein 1 (Homo sapiens) (Q99828 whole entry, looked up): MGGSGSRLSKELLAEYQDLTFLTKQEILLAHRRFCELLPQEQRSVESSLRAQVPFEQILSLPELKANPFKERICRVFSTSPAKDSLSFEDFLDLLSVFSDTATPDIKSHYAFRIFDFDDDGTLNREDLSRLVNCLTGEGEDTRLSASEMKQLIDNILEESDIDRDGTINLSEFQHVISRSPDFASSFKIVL
In short: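 CIB1-GST (1 uM final) and compound incubated 15 min at room temperature before adding FITC-alphaIIb peptide tracer (100 nM final). Competition for binding read by fluorescence polarization (ex 480, em 540) after another 15 min at room temperature.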

[4] = molecular target: Mitogen-activated protein kinase 10 (Mus musculus) (UniProt Q61831); experiment: JNK3 AlphaScreen Assay (AID 530; active means well fitted curve in either direction with a large enough effect, not every such curve was filed as active;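 further: kinase came from lysate of stimulated human HepG2 cells; signal reports phosphorylation of biotinylated GST-cJun 1-79 at Ser73 with 10 µM ATP; series mostly up to about 57 µM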)
In short: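 Compound titrations were preincubated 15 minutes at room temperature with substrate, antibody and pre-activated JNK3-containing HepG2 lysate. Reactions were started with 10 uM ATP and stopped with EDTA-containing bead buffer for AlphaScreen detection.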

[5] = molecular target: Cytochrome P450 3A4 (Homo sapiens) (UniProt P08684); experiment: qHTS Assay for Activators of Cytochrome P450 3A4 (AID 885); further: nearly all actives have a fitted effect of over 65% in size
Sequence of Cytochrome P450 3A4 (Homo sapiens) (P08684 whole entry, looked up): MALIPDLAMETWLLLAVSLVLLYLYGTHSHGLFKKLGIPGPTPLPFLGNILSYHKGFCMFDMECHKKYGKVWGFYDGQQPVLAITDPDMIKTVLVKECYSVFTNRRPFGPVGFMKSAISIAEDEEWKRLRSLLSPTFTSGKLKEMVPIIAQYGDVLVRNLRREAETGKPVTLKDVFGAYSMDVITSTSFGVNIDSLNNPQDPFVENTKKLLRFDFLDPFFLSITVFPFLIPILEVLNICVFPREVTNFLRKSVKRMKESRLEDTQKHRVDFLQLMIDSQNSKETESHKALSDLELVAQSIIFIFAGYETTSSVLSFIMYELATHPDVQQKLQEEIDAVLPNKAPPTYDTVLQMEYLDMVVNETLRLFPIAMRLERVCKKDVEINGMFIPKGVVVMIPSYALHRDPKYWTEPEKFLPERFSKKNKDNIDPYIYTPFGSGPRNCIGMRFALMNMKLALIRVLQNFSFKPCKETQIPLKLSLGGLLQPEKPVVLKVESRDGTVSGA
In short: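 20nM CYP3A4 + 25uM Luciferin-PPXE (=KM), 200mM KPO4; cpd 10 min RT; NADPH regen, 60 min RT; stop w/ detection buffer, 20 min; luminescence. Normalized to 57 uM ketoconazole.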

[6] = molecular target: Ubiquitin carboxyl-terminal hydrolase 2 (Homo sapiens) (UniProt O75604); experiment: qHTS for Inhibitors of Ubiquitin-specific Protease USP2a Using CHOP2 as the Reporter: K484 Substrate (AID 652173);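 further: cleavage of internally quenched K48 di-ubiquitin substrate measured as rising fluorescence over time; nearly all actives have a fitted effect of over 70% in size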; further: potency means the concentration at half of the fitted maximal effect
Sequence of Ubiquitin carboxyl-terminal hydrolase 2 (Homo sapiens) (O75604 whole entry, looked up): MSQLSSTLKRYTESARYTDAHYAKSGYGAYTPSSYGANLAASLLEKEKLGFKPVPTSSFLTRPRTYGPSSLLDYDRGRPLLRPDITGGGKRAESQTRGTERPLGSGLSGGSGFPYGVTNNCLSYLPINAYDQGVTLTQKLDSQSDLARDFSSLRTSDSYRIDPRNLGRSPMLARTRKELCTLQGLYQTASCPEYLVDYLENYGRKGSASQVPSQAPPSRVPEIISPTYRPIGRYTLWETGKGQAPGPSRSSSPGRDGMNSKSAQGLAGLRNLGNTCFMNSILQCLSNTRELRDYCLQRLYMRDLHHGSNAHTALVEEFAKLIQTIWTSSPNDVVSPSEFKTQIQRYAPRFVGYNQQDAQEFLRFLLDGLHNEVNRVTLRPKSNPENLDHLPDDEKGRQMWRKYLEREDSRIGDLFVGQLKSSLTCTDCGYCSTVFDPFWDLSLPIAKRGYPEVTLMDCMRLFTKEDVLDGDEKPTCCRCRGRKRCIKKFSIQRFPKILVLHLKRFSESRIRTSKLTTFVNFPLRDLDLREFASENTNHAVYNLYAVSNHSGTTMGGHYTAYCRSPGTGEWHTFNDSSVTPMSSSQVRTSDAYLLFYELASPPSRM
In short: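 USP2 (dispensed at 5 nM) was pinned with compounds, then DiUb K48 internally quenched fluorescent substrate (dispensed at 100 nM) was added. The buffer was 20 mM Tris pH 8, 2 mM beta-mercaptoethanol and 0.05% CHAPS. Cleavage was read kinetically as rising fluorescence, Ex 525/Em 598.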

SMILES | outcome [1] | Potency [2] | Potency [3] | outcome [4] | Potency [5] | Potency [6]
O=S(=O)(Nc1nc(CN2CCOCC2)nc2sc3c(c12)CCC3)c1ccc2c(c1)OCCO2 | inactive | inactive | inactive |  |  | 
Cc1ccc(-c2cc(C(=O)N3CC[S+](=O)([O-])CC3)c3ccccc3n2)cc1C | inactive |  | inactive |  |  | 
Cc1ccc(-c2cc(C(=O)Nc3ccccc3)c3ccccc3n2)cc1C | inactive |  | inactive |  |  | 
O=C(Nc1nc(-c2ccccc2)cs1)c1ccccc1S(=O)(=O)Nc1nccs1 | inactive |  | inactive |  |  | 
CCCn1c(-c2ccc(F)cc2)nc2c(NCC3CCN(C)CC3)nc(C)nc21 |  |  | inactive | inactive | inactive | 
O=C(Nc1ccc(S(=O)(=O)Nc2nccs2)cc1)C1CC(OCc2ccccc2)C1 (centres undefined) | inactive | inactive | inactive |  |  | 
CCCn1c(C)nc2c(Nc3ccccc3)nc(C)nc21 |  |  | inactive | inactive | inactive | 
Cc1ccc(-c2cc(C(=O)Nc3ccc(-c4noc(=O)[nH]4)cc3)c3ccccc3n2)cc1C | inactive |  | inactive |  |  | 
Cc1nc(NCc2ccccc2)c2nc(-c3ccccc3)n(CCN(C)C)c2n1 |  |  | inactive | inactive | inactive | 
CCCn1c(C)nc2c(NCCN3CCOCC3)nc(C)nc21 |  |  | inactive | inactive | inactive | 
Cc1ccc(S(=O)(=O)Nc2cnccc2C(=O)Nc2ccccc2)cc1 | inactive |  | inactive |  |  | 
Cc1ccc(S(=O)(=O)Nc2cc(F)c(F)cc2C(=O)Nc2nc(-c3ccccc3)cs2)cc1 | inactive | 2.96 µM (active) | inactive |  |  | 
COCCN(CCOC)c1nc(C)nc2c1nc(-c1ccccc1)n2CCCN(C)C |  |  | inactive | inactive | inactive | 
CCCn1c(C)nc2c(N(CCN(C)C)Cc3ccccc3)nc(C)nc21 |  |  | inactive | inactive | inactive | 
Cc1ccc(NC(=O)c2ccncc2NS(=O)(=O)c2ccc(C)cc2)cc1 | inactive |  | inactive |  |  | 
COc1ccc(NC(=O)c2cc(-c3ccc(C)c(C)c3)nc3ccccc23)cc1 | inactive |  | inactive |  |  | 
Cc1ccc(S(=O)(=O)n2cc(C(=O)Nc3ccc(-c4ccccc4)cc3)c3ccccc32)cc1 | inactive | inactive | inactive |  |  | 
O=C(Nc1ccc(S(=O)(=O)Nc2nccs2)cc1)C1CCC2(CC1)CC2 | inactive | inactive | inactive |  |  | 
O=C(Nc1ccc([S+](=O)([O-])Nc2nccs2)cc1)c1ccccn1 | inactive | inactive | inactive |  |  | 
O=S(=O)(Nc1ccc(S(=O)(=O)Nc2nccs2)cc1)c1ccc2ccccc2c1 | inactive | inactive | inactive |  |  | 
CC(C)C1CCC(C(=O)Nc2ccc(S(=O)(=O)Nc3nccs3)cc2)CC1 (centres undefined) | inactive | inactive | inactive |  |  | 
Cc1ccc(S(=O)(=O)Nc2cc(C)ccc2C(=O)Nc2nc(-c3ccccc3)cs2)cc1 | inactive | 14.8 µM (active) | inactive |  |  | 1.53 µM (active)
CC1CC1C(=O)Nc1ccc([S+](=O)([O-])Nc2nccs2)cc1 (centres undefined) | inactive | inactive | inactive |  |  | 
Cc1ccc(S(=O)(=O)Nc2cnccc2C(=O)Nc2ccc(N3CCOCC3)cc2)cc1 | inactive | inactive | inactive |  |  | 
O=C(Nc1ccc([S+](=O)([O-])Nc2nccs2)cc1)C1CCNCC1 | inactive | inactive | inactive |  |  | inactive
CC1CCC(C(=O)Nc2ccc([S+](=O)([O-])Nc3nccs3)cc2)CC1 (centres undefined) | inactive | inactive | inactive |  |  | 
Cc1ccc(-c2cc(C(=O)Nc3ccccn3)c3ccccc3n2)cc1C | inactive | inactive | inactive |  |  | 
O=C(Nc1ccc([S+](=O)([O-])Nc2nccs2)cc1)c1ncn[nH]1 | inactive | inactive | inactive |  |  | inactive

SMILES | outcome [1] | Potency [2] | Potency [3] | outcome [4] | Potency [5] | Potency [6]
O=c1[nH]c(CCl)nc2sc3c(c12)CCC3 | inactive | 14.8 µM (active) | inactive |  |  | 
O=C(Nc1ccc(S(=O)(=O)Nc2nccs2)cc1)c1cccnc1 | inactive | inactive | inactive |  |  | inactive
COc1cccc(NC(=O)c2cc(-c3ccc(C)c(C)c3)nc3ccccc23)c1 | inactive | inactive | inactive |  |  | 9.68 µM (active)
Cc1ccc(S(=O)(=O)Nc2cnccc2C(=O)Nc2ccc(S(=O)(=O)Nc3nccs3)cc2)cc1 | inactive | inactive | inactive |  |  | 19.3 µM (active)
Cc1ccc(-c2cc(C(=O)N3CCCCC3)c3ccccc3n2)cc1C | inactive | inactive | inactive |  |  | 24.3 µM (active)
Cc1ccc(-c2cc(C(=O)Nc3ccc(C(=O)O)cc3)c3ccccc3n2)cc1C | inactive | inactive | inactive |  |  | 21.7 µM (active)
Cc1ccc(-c2cc(C(=O)Nc3ccc(-c4nn[nH]n4)cc3)c3ccccc3n2)cc1C | inactive | inactive | inactive |  |  | 4.85 µM (active)
O=C1CC(c2ccccc2)Cc2[nH]c(=O)c(-c3nc(-c4ccc(F)cc4)cs3)cc21 (centres undefined) | inactive | 4.18 µM (active) | inactive |  |  | 
CCCCCC1CCC(C(=O)Nc2ccc(S(=O)(=O)Nc3nccs3)cc2)CC1 (centres undefined) | inactive | inactive | inactive |  |  | 4.32 µM (active) and 3.85 µM (active)
O=C(Nc1ccc(S(=O)(=O)Nc2nccs2)cc1)c1ccncc1 | inactive | inactive | inactive |  |  | inactive
O=c1[nH]c(CN2CCOCC2)nc2sc3c(c12)CCC3 | inactive | inactive | inactive |  |  | inactive
O=C(Cc1ccccc1)Nc1ccc(S(=O)(=O)Nc2nccs2)cc1 | inactive | inactive | inactive |  |  | inactive
O=c1[nH]c(CN2CCOCC2)nc2sc3c(c12)CCCC3 | inactive | inactive | inactive |  |  | 
CCS(=O)(=O)N1CCC(C(=O)Nc2ccc(S(=O)(=O)Nc3nccs3)cc2)CC1 | inactive | inactive | inactive |  |  | 
CCCCc1ccc(C(=O)Nc2ccc(S(=O)(=O)Nc3nccs3)cc2)cc1 | inactive | inactive | inactive |  |  | 
Cc1ccc([S+](=O)([O-])n2cc(Cc3ccc(-c4ccccc4)cc3)c3ccccc32)cc1 | inactive | inactive | inactive |  |  | inactive
Cc1ccc(S(=O)(=O)NCCC(=O)Nc2nc(-c3ccccc3)cs2)cc1 | inactive | inactive | inactive |  |  | 
CCNC(=O)C1CCC(C(=O)Nc2ccc([S+](=O)([O-])Nc3nccs3)cc2)CC1 (centres undefined) | inactive | inactive | inactive |  |  | inactive
O=C(Cc1nc2ccc(Cl)cc2[nH]1)Nc1ccc(S(=O)(=O)Nc2nccs2)cc1 | inactive | inactive | inactive |  |  | 
O=C(Nc1ccc([S+](=O)([O-])Nc2nccs2)cc1)c1ccn[nH]1 | inactive | inactive | inactive |  |  | inactive
Cc1ccc(S(=O)(=O)Nc2cnccc2C(=O)Nc2nc(-c3ccc(-c4ccccc4)cc3)cs2)cc1 | inactive | 20.9 µM (active) | inactive |  |  | 
O=C(Nc1ccc(S(=O)(=O)Nc2nccs2)cc1)c1ccnc(-c2ccccc2)c1 | inactive | inactive | inactive |  |  | 13.7 µM (active)
Cc1ccc(S(=O)(=O)Nc2ccc(Cl)cc2C(=O)Nc2nc(-c3ccccc3)cs2)cc1 | inactive | 4.18 µM (active) and 5.9 µM (active) | inactive |  |  | 1.09 µM (active) and 1.72 µM (active)
O=S(=O)(Nc1nc(CN2CCOCC2)nc2sc3c(c12)CCCC3)c1ccc2ccccc2c1 | inactive | inactive | inactive |  |  | 24.3 µM (active)
Clc1nc(CN2CCOCC2)nc2sc3c(c12)CCC3 | inactive | inactive | inactive |  |  | inactive
CCCCCN1CCC(C(=O)Nc2ccc([S+](=O)([O-])Nc3nccs3)cc2)CC1 | inactive | inactive | inactive |  |  | inactive
Cc1ccc(S(=O)(=O)Nc2cnccc2C(=O)NCc2ccccc2)cc1 | inactive | inactive | inactive |  |  | 
